Experimental data published in the supplement of paper PMC11732987, “Enantioselective OTUD7B fragment discovery through chemoproteomics screening and high-throughput optimisation” (Communications Chemistry, 2025).

Experiments:
Experiment in all cases: log2 ratio of Biotin-Ahx-Ub-VS probe labelling (fragment/DMSO); higher = less target engagement (more negative = stronger competition), active = hit call of the paper (q ≤ 0.05, log2 ratio ≤ -1)
Conditions in all cases: compound concentration: 200 uM; treatment time: 3 h
USP19 = molecular target: T1, USP19 (UniProt O94966)
T1 sequence (whole entry): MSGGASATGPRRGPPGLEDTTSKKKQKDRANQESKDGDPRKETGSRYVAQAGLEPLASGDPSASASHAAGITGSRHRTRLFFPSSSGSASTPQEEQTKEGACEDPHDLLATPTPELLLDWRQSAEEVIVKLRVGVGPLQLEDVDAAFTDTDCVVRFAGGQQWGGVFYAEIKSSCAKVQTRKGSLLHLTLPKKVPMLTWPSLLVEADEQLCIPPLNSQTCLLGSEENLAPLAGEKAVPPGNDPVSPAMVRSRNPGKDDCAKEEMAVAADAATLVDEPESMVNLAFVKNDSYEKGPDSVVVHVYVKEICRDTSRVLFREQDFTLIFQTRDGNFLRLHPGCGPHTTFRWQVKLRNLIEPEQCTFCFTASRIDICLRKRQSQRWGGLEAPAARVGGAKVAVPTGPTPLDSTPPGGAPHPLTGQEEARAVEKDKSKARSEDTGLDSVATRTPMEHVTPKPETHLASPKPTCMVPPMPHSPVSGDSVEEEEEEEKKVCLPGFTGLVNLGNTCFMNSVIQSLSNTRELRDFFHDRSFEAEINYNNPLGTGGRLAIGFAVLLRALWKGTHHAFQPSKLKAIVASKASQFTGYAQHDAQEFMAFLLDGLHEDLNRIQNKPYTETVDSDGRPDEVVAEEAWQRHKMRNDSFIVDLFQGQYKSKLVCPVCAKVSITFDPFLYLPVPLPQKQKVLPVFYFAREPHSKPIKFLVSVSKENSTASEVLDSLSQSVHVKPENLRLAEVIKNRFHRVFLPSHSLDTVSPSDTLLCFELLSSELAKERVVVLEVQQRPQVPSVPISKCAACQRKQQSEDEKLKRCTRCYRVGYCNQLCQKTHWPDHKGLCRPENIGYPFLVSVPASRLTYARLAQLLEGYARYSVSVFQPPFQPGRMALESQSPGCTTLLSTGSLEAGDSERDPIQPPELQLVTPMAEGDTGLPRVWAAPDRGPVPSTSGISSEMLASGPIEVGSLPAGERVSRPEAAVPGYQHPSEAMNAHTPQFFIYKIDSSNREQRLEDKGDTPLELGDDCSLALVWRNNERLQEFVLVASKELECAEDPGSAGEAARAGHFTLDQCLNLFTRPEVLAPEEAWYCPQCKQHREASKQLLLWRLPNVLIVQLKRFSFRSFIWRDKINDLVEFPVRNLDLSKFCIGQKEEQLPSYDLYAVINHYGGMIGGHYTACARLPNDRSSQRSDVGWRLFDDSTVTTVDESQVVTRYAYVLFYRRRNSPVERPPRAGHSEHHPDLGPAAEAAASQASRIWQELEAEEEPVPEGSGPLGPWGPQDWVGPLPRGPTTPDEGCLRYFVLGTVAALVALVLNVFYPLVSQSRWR
Outline: (§1)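 Fragment (200 µM) or vehicle was incubated for 3 h with triplicate HEK293T lysate samples of 495 µg, which were then treated with Biotin-Ahx-Ub-VS at 0.5 µM final for 1 h. Labelled DUBs were enriched on NeutrAvidin, digested with LysC and trypsin, and analysed by diaPASEF LC-MS/MS. Values are average log2 fragment/vehicle ratios from an unpaired t-test on global-median-normalised Spectronaut label-free quantities, using proteins with ≥2 unique peptides.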

USP22 = molecular target: T2, USP22 (UniProt Q9UPT9)
T2 sequence (whole entry): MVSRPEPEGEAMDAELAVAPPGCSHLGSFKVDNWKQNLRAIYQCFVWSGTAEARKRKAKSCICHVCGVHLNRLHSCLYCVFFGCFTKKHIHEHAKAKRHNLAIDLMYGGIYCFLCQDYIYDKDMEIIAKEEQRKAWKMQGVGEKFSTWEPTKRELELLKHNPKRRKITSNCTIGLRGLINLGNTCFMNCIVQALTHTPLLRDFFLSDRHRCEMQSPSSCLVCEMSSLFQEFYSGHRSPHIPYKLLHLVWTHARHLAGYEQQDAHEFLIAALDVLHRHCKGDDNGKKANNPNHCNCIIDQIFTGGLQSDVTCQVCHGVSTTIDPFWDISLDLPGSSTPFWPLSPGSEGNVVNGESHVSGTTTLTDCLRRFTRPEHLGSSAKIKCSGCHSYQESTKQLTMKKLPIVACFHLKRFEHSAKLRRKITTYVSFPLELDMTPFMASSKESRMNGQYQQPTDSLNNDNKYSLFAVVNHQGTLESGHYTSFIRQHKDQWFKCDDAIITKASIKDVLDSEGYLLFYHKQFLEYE
Outline: as §1

USP24 = USP24 (UniProt Q9UPU5)
USP24, sequence (Q9UPU5 whole entry): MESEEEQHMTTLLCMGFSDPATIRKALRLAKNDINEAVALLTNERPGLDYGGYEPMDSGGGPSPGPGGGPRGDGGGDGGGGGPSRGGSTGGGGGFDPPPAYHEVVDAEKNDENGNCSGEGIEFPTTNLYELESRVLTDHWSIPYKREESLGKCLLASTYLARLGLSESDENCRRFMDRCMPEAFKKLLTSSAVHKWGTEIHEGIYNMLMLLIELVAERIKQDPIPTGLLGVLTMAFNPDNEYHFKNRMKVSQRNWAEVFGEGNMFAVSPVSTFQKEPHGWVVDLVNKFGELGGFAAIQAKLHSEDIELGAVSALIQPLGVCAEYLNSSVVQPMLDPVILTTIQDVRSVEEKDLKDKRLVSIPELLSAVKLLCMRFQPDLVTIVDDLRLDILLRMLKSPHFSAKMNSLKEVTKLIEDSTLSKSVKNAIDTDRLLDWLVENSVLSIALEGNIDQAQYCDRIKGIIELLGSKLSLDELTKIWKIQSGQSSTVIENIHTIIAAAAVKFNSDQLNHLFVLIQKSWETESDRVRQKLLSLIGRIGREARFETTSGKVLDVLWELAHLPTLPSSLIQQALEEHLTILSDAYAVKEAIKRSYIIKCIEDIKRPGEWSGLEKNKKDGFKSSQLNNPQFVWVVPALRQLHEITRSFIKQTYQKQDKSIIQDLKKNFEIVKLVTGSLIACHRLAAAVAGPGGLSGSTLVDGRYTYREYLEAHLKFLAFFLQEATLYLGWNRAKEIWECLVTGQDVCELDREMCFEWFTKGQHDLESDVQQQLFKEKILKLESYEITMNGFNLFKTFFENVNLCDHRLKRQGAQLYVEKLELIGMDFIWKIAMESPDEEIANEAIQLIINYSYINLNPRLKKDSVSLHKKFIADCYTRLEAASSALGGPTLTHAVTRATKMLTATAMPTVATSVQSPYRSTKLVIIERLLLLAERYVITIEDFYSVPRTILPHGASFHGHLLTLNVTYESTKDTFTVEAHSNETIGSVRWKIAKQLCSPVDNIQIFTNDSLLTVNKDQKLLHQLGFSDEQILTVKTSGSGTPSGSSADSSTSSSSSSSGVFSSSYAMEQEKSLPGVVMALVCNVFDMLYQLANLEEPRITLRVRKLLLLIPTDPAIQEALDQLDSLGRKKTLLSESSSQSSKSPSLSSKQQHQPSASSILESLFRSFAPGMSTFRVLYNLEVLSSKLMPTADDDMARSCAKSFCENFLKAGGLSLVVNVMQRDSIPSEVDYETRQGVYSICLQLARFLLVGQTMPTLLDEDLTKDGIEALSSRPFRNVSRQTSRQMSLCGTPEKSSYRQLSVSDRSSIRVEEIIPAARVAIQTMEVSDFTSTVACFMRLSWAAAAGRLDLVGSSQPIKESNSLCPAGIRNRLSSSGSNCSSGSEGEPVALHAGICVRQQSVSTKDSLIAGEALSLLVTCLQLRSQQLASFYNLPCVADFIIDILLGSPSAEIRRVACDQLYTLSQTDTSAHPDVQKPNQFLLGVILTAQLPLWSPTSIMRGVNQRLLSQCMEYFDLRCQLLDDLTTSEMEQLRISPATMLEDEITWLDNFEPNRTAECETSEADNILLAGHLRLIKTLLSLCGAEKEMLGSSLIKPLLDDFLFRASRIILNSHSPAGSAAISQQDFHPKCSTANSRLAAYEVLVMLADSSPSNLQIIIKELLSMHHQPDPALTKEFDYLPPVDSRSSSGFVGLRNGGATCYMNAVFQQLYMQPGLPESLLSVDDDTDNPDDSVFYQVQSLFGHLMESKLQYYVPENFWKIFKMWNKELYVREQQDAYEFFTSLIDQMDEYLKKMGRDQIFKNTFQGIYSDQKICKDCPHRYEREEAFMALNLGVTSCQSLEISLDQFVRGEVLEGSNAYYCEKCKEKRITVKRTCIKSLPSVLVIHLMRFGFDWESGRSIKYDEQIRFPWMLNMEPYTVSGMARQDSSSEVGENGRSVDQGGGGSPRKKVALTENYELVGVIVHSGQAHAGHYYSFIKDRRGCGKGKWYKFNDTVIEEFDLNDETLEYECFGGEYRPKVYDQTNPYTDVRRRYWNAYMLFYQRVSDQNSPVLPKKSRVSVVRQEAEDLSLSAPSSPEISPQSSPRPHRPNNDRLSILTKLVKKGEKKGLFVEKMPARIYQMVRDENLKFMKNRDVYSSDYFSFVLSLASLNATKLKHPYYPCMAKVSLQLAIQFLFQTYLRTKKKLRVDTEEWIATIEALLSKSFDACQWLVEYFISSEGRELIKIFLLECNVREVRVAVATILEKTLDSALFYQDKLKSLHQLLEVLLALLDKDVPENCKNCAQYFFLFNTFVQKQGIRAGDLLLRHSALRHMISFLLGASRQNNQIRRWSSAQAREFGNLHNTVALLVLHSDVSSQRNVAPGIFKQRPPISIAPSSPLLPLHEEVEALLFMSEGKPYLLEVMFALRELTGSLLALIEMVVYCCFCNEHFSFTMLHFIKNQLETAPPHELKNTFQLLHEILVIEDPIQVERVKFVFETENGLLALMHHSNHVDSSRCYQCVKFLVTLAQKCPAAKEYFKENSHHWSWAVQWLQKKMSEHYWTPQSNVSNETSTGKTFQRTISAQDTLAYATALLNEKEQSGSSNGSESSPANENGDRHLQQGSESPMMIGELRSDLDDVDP
Outline: as §1

USP25 = molecular target: T3, USP25 (UniProt Q9UHP3)
T3 sequence (whole entry): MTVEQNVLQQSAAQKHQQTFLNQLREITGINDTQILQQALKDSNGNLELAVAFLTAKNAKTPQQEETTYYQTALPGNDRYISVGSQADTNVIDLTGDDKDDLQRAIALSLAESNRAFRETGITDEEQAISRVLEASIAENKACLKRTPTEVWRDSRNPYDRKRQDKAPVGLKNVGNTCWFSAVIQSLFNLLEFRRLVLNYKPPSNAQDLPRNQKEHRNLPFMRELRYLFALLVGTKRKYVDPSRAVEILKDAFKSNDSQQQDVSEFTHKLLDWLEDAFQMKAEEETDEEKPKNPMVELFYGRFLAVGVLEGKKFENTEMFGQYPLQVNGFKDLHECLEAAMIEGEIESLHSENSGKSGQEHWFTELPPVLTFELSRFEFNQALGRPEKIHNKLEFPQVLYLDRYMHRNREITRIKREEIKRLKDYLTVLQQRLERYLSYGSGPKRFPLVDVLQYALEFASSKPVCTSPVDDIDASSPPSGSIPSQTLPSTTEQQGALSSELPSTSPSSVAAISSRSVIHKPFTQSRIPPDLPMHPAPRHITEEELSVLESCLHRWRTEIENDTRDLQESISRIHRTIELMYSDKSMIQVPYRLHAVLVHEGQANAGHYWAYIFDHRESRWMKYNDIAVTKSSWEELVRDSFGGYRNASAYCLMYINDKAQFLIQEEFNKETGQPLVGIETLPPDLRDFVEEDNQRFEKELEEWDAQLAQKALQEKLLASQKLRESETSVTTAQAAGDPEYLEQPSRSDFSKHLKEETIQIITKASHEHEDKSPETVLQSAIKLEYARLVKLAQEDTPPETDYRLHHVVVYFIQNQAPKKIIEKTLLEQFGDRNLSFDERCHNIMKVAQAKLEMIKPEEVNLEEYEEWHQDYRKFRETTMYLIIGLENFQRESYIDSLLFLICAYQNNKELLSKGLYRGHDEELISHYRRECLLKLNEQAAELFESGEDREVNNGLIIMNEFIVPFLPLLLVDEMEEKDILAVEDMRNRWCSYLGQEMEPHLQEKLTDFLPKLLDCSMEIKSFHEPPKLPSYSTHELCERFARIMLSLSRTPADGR
Outline: as §1

USP28 = molecular target: T4, USP28 (UniProt Q96RU2)
T4 sequence (whole entry): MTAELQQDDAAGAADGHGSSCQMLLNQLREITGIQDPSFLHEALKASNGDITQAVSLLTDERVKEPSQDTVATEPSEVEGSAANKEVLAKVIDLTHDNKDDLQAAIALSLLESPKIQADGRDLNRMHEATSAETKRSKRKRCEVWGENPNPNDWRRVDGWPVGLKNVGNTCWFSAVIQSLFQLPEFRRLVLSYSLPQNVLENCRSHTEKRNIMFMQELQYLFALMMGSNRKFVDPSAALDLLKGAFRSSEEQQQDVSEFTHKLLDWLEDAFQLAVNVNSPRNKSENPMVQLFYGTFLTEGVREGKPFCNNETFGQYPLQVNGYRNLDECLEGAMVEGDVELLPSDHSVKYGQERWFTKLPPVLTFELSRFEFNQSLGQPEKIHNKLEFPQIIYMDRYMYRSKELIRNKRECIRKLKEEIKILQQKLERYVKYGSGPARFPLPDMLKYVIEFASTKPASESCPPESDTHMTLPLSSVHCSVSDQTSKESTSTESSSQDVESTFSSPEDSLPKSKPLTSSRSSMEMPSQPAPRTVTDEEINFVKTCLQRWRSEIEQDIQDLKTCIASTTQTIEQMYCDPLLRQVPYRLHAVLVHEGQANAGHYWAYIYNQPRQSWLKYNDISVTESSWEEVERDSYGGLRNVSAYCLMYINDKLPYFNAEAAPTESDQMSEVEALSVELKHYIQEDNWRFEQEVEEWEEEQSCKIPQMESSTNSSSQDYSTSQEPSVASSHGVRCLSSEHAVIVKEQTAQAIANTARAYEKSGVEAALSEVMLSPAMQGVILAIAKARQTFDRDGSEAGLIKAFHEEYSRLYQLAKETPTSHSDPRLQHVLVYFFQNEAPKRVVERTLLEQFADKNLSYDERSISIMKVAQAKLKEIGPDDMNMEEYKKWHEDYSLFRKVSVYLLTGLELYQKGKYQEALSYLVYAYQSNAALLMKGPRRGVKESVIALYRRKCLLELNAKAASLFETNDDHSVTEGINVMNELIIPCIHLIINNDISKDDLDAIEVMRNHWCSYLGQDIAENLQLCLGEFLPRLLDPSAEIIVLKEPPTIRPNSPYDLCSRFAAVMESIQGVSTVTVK
Outline: as §1

Measured: log2 ratio of Biotin-Ahx-Ub-VS probe labelling

Cc1ccccc1OCC(=O)N1CCN(C(=O)CCl)CC1
inactive: USP19 -0.401 | USP22 0.0214 | USP24 -0.309 | USP25 -0.0662 | USP28 -0.249
